# Assay results as given in ChEMBL document CHEMBL3988442, “University of Dundee, Small-Polar-MMV Screening Library” (2021).
# For part of these data: Entries with a potency or affinity are not part of this list.
# Key:
# Set-up in all cases: scale not given: direction of the effect not stated beside the values
# [1] = target: Protein translocase subunit SecA (Escherichia coli (strain K12)) (UniProt P10408); test: Assay to Identify E. coli SecA ATPase Inhibitors; format: functional; conditions: 30 µM
# [2] = target: T1, Ubiquitin-activating enzyme e1, putative (Leishmania donovani (strain BPK282A1)) (UniProt E9BSI1); test: Leishmania donovani Ubiquitin Activating Enzyme (LdE1); format: functional; conditions: 30 µM
# T1 sequence (whole entry): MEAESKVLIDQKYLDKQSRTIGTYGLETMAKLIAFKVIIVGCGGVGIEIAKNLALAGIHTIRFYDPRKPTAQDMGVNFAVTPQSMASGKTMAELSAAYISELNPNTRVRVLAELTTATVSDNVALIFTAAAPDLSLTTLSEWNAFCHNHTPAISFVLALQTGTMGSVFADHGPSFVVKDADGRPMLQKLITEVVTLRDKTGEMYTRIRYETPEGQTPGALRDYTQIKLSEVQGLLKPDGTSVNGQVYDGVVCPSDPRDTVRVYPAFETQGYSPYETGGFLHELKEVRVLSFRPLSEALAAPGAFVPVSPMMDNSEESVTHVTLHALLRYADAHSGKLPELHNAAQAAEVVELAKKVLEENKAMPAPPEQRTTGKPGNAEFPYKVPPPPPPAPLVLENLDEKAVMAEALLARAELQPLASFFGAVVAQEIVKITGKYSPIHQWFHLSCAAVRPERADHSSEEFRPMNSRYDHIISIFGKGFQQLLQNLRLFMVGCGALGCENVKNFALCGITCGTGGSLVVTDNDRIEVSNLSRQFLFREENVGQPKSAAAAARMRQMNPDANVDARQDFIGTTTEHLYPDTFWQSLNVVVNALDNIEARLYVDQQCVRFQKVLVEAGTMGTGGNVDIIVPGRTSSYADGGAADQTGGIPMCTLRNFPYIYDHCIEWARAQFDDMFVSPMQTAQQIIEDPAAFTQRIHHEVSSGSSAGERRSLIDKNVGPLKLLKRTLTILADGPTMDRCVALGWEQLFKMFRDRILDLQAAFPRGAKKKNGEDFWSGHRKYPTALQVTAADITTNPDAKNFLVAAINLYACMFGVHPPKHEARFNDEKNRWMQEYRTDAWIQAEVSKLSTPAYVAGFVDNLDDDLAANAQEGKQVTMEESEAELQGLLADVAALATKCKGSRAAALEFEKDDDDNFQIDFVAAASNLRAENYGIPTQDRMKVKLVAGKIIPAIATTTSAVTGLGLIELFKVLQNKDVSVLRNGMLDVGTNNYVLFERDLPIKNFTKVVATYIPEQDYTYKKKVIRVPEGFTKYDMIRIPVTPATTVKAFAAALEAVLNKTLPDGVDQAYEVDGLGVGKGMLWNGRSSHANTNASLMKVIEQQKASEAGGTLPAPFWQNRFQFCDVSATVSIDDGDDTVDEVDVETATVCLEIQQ
# [3] = target: Sialic acid-binding Ig-like lectin 9 (Homo sapiens) (UniProt Q9Y336); test: Hs-Siglec9 ALPHAscreen SOP 20170721; conditions: 10 µM
# Trypanosoma cruzi = test: Trypanosoma cruzi phosphomannomutase and mannose-1-phosphate guanylyltransferase assay; format: functional; conditions: 10 µM
# [4] = target: T2, Arginase-2, mitochondrial (Homo sapiens) (UniProt P78540); test: in vitro enzyme assay to detect the production of urea directly proportional to the activity of Arginase II; format: functional; conditions: 33.3 µM; also: in the data most compounds retested in dose-response had high values
# T2 sequence (whole entry): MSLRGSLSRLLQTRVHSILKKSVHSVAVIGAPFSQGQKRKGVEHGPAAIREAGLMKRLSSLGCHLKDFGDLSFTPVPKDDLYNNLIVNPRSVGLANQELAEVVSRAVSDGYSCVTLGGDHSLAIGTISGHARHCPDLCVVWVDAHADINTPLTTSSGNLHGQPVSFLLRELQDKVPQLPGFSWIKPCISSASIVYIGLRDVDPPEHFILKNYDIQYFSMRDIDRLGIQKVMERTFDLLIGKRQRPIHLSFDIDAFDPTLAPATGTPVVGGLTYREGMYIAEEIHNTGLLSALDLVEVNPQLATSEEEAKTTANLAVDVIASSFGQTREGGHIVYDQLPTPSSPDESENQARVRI
# [5] = target: T3, Proteasome subunit beta (Trypanosoma cruzi) (UniProt O96673); test: Trypanosoma cruzi proteasome chymotrypsin-like activity (TcProtChymo) assay.; also: in the data most compounds retested in dose-response had high values; format: functional; conditions: 9.37 µM
# T3 sequence (whole entry): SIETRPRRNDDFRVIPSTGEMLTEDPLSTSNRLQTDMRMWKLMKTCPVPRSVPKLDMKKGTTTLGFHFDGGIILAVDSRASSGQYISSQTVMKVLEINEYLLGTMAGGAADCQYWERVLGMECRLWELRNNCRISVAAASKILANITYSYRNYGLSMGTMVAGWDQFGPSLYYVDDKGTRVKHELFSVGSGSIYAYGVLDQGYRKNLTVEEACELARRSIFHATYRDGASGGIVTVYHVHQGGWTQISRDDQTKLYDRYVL
# Homo sapiens = organism: Homo sapiens; test: To identify inhibition of the IFN signalling (Jak-Stat) pathway via expression of an eGFP reporter gene under the control of an IFN-stimulated response element (ISRE) containing MxA promoter.; format: functional; conditions: 30 µM
# [6] = target: T4, Tyrosyl-tRNA synthetase, putative (Trypanosoma cruzi (strain CL Brener)) (UniProt Q4DSP6); test: Trypanosoma cruzi tyrosyl tRNA synthetase (TcYRS) _High Tyrosine SOP; format: functional; conditions: 30 µM; also: in the data most compounds retested in dose-response had high values
# T4 sequence (whole entry): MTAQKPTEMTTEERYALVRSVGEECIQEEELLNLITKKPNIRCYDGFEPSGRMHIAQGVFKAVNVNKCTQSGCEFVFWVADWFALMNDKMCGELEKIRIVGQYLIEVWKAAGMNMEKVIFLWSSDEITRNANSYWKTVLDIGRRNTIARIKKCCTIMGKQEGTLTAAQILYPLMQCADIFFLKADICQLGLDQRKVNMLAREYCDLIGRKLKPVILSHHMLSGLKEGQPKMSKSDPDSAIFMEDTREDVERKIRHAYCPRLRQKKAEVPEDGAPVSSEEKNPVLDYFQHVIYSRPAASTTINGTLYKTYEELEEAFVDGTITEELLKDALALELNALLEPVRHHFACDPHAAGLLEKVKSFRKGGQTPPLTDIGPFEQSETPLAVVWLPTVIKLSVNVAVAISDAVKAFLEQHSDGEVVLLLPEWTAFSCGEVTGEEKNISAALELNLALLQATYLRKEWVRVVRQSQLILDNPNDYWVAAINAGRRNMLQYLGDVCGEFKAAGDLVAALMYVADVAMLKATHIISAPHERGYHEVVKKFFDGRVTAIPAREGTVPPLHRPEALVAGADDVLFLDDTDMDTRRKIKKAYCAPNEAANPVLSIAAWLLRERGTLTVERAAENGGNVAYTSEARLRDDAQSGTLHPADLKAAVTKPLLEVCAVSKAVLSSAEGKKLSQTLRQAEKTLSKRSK
# [7] = target: T4, Tyrosyl-tRNA synthetase, putative (Trypanosoma cruzi (strain CL Brener)); test: Trypanosoma cruzi tyrosyl tRNA synthetase (TcYRS) SOP; format: functional; conditions: 30 µM
# [8] = target: Chromo domain-containing protein 1 (Saccharomyces cerevisiae (strain ATCC 204508 / S288c) (Baker's yeast)) (UniProt P32657); test: ScCHD-1 Enzyme Inhibition Assay; format: functional; conditions: 30 µM; also: in the data most compounds retested in dose-response had high values
# Chain of Chromo domain-containing protein 1 (Saccharomyces cerevisiae (strain ATCC 204508 / S288c) (Baker's yeast)) (P32657 whole entry, the tested form may be a part): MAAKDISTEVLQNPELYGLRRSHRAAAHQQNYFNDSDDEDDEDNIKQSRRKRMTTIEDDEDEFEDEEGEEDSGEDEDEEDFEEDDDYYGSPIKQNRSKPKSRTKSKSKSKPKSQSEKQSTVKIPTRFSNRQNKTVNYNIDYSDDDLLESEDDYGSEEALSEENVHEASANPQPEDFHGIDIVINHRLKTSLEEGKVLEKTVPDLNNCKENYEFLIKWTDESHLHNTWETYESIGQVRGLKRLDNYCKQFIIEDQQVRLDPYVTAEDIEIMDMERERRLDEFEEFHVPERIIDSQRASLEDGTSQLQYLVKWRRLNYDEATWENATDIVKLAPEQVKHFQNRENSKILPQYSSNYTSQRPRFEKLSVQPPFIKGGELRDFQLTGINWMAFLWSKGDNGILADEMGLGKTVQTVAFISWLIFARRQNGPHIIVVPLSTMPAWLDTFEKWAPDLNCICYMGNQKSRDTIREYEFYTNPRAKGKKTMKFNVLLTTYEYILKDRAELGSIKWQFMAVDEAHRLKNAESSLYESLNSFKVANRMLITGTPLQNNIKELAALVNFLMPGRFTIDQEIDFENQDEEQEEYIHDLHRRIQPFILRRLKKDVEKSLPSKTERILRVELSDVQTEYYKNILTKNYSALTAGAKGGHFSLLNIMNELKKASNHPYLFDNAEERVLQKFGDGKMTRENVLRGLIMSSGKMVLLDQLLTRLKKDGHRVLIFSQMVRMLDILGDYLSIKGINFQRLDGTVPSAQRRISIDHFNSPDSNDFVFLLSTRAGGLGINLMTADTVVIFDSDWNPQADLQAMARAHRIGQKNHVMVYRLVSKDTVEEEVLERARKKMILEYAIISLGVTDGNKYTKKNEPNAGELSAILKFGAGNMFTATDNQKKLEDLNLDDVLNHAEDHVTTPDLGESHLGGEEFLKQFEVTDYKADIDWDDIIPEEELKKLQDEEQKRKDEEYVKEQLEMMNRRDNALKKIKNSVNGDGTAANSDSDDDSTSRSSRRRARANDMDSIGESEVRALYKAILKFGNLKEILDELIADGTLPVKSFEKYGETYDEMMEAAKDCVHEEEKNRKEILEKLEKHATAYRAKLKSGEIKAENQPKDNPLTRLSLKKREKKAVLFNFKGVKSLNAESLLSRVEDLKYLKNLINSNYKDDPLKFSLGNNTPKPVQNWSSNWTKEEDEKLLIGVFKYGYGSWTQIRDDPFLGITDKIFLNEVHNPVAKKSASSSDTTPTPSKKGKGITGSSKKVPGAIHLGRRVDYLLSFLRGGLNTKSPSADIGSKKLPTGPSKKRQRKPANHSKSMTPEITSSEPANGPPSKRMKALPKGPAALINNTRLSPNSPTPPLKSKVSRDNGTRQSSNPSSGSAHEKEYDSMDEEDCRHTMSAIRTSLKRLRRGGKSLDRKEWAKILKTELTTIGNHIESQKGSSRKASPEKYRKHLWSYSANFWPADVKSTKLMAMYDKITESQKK
# Chain of Protein translocase subunit SecA (Escherichia coli (strain K12)) (P10408 whole entry): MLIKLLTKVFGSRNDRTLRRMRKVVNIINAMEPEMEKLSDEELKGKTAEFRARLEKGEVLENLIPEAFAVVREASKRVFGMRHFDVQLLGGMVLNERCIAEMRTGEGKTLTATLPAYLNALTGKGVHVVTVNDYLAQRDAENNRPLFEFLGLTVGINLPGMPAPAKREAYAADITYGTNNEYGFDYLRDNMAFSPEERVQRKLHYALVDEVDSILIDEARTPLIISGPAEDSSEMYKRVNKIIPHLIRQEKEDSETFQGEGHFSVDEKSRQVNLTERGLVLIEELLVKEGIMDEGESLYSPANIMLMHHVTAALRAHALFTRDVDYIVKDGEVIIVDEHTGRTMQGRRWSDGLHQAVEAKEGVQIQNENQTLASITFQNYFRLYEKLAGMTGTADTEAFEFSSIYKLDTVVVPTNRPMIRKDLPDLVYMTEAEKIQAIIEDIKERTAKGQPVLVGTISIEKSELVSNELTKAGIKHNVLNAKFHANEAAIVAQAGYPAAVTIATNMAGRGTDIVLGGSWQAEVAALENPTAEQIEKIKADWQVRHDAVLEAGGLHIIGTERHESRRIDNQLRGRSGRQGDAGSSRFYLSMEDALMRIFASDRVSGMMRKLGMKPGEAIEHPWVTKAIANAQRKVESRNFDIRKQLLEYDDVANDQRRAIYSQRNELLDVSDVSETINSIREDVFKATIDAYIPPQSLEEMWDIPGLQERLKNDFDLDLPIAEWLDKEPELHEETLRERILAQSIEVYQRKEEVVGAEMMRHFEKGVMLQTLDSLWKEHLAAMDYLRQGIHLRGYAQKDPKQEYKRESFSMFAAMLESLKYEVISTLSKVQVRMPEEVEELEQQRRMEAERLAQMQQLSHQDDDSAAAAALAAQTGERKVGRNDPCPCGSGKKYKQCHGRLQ
# Chain of Sialic acid-binding Ig-like lectin 9 (Homo sapiens) (Q9Y336 whole entry): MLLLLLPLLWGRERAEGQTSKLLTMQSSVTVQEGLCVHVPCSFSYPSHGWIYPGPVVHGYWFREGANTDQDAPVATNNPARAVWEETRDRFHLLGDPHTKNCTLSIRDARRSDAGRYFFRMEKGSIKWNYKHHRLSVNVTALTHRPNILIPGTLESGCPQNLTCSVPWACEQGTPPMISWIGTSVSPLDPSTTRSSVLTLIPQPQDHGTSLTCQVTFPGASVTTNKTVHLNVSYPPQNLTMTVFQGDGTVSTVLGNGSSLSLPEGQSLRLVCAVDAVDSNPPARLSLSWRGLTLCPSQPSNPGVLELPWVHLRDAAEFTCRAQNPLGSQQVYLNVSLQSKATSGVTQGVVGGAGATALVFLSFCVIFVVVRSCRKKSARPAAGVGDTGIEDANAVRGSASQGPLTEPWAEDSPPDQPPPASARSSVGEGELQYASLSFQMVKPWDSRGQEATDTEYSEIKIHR
SMILES,Percent Effect [1] [%],Percent Effect [2] [%],Percent Effect [3] [%],Percent Effect (Trypanosoma cruzi) [%],Percent Effect [4] [%],Percent Effect [5] [%],Percent Effect (Homo sapiens) [%],Percent Effect [6] [%],Percent Effect [7] [%],Percent Effect [8] [%]
CCc1nc(CN2CCCN(C(=O)c3c(C)noc3C)CC2)cs1,-2.47,10.3,-1.6,0.0939,2.87,8.11,13.8,3.35,8.43,-3.62
Cc1ccc([C@@H]2CN(C(=O)c3cccnn3)C[C@H]2NC(=O)C2CC2)cc1,-10.6,5.41,16.9,4.17,4.54,13.2,3.04,5.85,19.5,-1.62
CSc1ccccc1C(C(=O)O)N1CCN(Cc2ccccn2)CC1 (stereo not given),-6,13.5,6.14,9.21,60.5,10.8,14.2,6.92,19.5,0.128
COC(=O)Cn1c(=O)nc2n1C(=O)N(c1ccccc1)C2,-4.54,5.41,-1.57,-7.27,5.94,9.76,17,3.72,9.76,-2.64
Cc1nnc2n1CCN(C(C(=O)NC1CC1)c1ccccc1)C2 (stereo not given),-3.46,2.56,6.36,3.47,3.69,5.72,8.81,3.35,13.2,-2.99
Cc1cc(C2CCCN2CCCS(=O)(=O)c2ccccc2)no1 (stereo not given),-1.74,5.13,19.5,-1.41,-1.23,-8.11,8.46,3.35,8.43,-1.93
CC1CN(CC2CCCCC2)CCN1c1ccc2nncn2n1 (stereo not given),3.17,15.4,-7.37,-4.6,-0.82,16.1,58.1,5.26,8.43,95.7
Cn1cc(-c2nnn3c2COC(CNCc2nccs2)C3)cn1 (stereo not given),-3.81,11.7,1,4.19,10.5,11.6,6.11,5.79,17.9,8.68
c1ncn(CC2CCCN2Cc2cn3ccsc3n2)n1 (stereo not given),-3.52,5.13,-17.1,7.61,-1.23,-4.86,-3.77,2.39,6.02,1.9
Cc1cnn(CC2CN(CC(=O)NCCc3cccs3)CCO2)c1 (stereo not given),-3.45,0,6.55,-4.62,0.887,3.48,9.62,4.74,-2.56,-0.407
COc1ccc(CNCC2CCN(CC(C)O)CC2)c2ccccc12 (stereo not given),-1.39,-10.3,5.63,5.73,6.97,0.939,31.9,4.31,18.1,-4.71
Cn1cc(CN2CCC3(CC(=O)N(c4ccc5c(c4)OCO5)C3)C2)cn1 (stereo not given),-2.97,1.3,-2.34,1.85,-2.43,-1.15,4.19,4.74,5.13,-0.178
CN(C)S(=O)(=O)N1CC[C@]2(C[C@H](Oc3cccnc3)CO2)C1,-2.88,14.3,-1.9,1.66,8.91,23.7,1.15,11.1,15.4,-4.29
CC(C)(C)n1ncc2c1NC(=O)CC2c1ccccc1 (stereo not given),-4.86,5.41,5.59,2.23,-3.15,13.2,12.2,3.72,14.6,96
Cc1nn2cccnc2c1C(=O)N1CCCC(Nc2ccccc2)C1 (stereo not given),-3.41,0,1,-0.803,7.54,-2.46,-3.46,5.79,5.13,8.56
CCOc1ccc(Cl)c(C(=O)N(C)C)n1,-2.43,15.4,-11.2,-3.66,2.05,14.2,30.8,4.31,13.2,-2.78
CCC(=O)N1CCC(Cc2nccnc2Nc2ccccn2)CC1,-5.27,4,-4.87,1.58,-1.77,-5.91,18.1,-4.23,-2.5,-20
NC(=O)CN1CCC(NC(=O)Nc2nccs2)CC1,-1.25,15.4,-19.1,9.11,-0.82,13.1,5.92,1.44,20.5,-8.95
Cn1cc(CN2C[C@@H]3COC[C@]3(CNC(=O)c3ccsc3)C2)cn1,-3,-1.3,16.9,-3.6,-5.26,9.27,-6.13,-1.58,0,-2.4
O=C(CO)N1CCc2onc(Cn3cccn3)c2C1,-5.41,3.9,3.29,1.27,-1.62,7.5,-4.61,2.63,5.13,0.404
CC(C)(C)c1nnc(CN2CCn3c(nnc3C3CC3)C2)o1,-1.7,-2.67,0.00454,-2.21,0.444,3.14,13.2,0.526,2.56,9.52
Cc1ccc(NC2CCN(C(=O)c3cnc(C)s3)CC2)nn1,-3.62,10.7,-0.486,-3.01,0.887,-0.594,15.9,5.79,12.8,-6.74
NC(=O)Cn1cc(NC(=O)N2CCCC2)cn1,1.14,12.8,-7.88,-0.469,8.61,11.7,19.1,5.26,18.1,-4.77
CN(Cc1cccc(F)c1)C(=O)CN1CCOC(Cn2cccn2)C1 (stereo not given),0.367,0,7.99,0.933,0.615,3.86,8.18,3.92,9.41,-0.994
